# Measurements as given in PubChem BioAssay (NCI).
# The panel holds about 79,000 compounds, 15% with a hit somewhere; the sample as a whole holds those more often. Values without a mark were called inactive. Activity calls are given as the source filed them. Rule as the data show it: active = growth inhibition above about 70%; inactive = the rest.
# Columns and labels:
# [1] = NCI Yeast Anticancer Drug Screen. Data for the wt1 strain (AID 149);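 also: 0% = growth of vehicle-treated wt1 cultures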; conditions: S. cerevisiae wt1 strain (SPY 50644) growth inhibition, active compounds read high
# Outline: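 Using yeast strain wt1, compound-induced growth inhibition was determined against vehicle-treated cultures.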
# [2] = NCI Yeast Anticancer Drug Screen. Data for the rad50EPP+ strain (AID 151);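 also: 0% = growth of vehicle-treated control cultures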; conditions: S. cerevisiae rad50 mutant strain, active compounds read high
# Outline: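 Read-out is yeast growth inhibition relative to vehicle; cells used were the rad50EPP+ strain.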
# [3] = NCI Yeast Anticancer Drug Screen. Data for the mgt1 strain (AID 153); conditions: S. cerevisiae mgt1 mutant growth inhibition, active compounds read high
# Outline: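 Measured: inhibition of mgt1 yeast growth by compound, normalized to vehicle-treated cultures.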
# [4] = NCI Yeast Anticancer Drug Screen. Data for the rad50 strain (AID 155);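 also: 0% = growth of vehicle-only cultures of the same strain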; conditions: S. cerevisiae rad50 strain growth inhibition, active compounds read high
# Outline: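 Relative growth inhibition (compound vs vehicle) was measured in yeast with a defined repair-gene alteration.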
# [5] = NCI Yeast Anticancer Drug Screen. Data for the mec2-1 strain (AID 157); conditions: S. cerevisiae mec2-1 strain, active compounds read high
# Outline: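 Using mec2-1 yeast: add compound, measure growth, express inhibition versus vehicle-treated cultures.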
# [6] = NCI Yeast Anticancer Drug Screen. Data for the rad14 strain (AID 159);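 also: 0% = growth of vehicle-treated control cultures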; conditions: S. cerevisiae rad14 strain growth inhibition, active compounds read high
# Outline: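 Screen for anticancer potential: a yeast strain altered in DNA damage repair is grown with compound, and reduced growth is quantified against vehicle controls.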
# [7] = NCI Yeast Anticancer Drug Screen. Data for the sgs1 mgt1 strain (AID 161);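 also: 0% = growth of cultures given vehicle only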; conditions: S. cerevisiae sgs1 mgt1 strain, active compounds read high
# Outline: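 Percent growth inhibition was derived by comparing compound-exposed mutant yeast with vehicle-exposed cultures. The strain carries alterations in DNA damage repair.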
# [8] = NCI Yeast Anticancer Drug Screen. Data for the CLN2oe strain (AID 163);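 also: 0% = growth of vehicle-only control cultures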; conditions: S. cerevisiae CLN2oe strain, active compounds read high
# Outline: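 Whole-cell yeast growth assay. A strain engineered for altered cell-cycle control received compound, and inhibition relative to vehicle-treated cultures was recorded.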
# [9] = NCI Yeast Anticancer Drug Screen. Data for the cln2 rad14 strain (AID 165);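 also: 0% = growth equal to vehicle treated cultures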; conditions: S. cerevisiae cln2 rad14 strain, active compounds read high
# Outline: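 Yeast strain cln2 rad14, bearing defects in cell cycle control and DNA repair, serves as the test system; values reflect growth inhibition compared with vehicle.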
# [10] = NCI Yeast Anticancer Drug Screen. Data for the bub3 strain (AID 167); conditions: S. cerevisiae bub3 mutant strain, active compounds read high
# Outline: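 Screening used yeast with an engineered genetic alteration affecting cell cycle control. Compound-exposed cultures were compared with vehicle cultures, and reduced growth was taken as inhibition.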
# [11] = NCI Yeast Anticancer Drug Screen. Data for the wt2 strain (AID 169);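 also: 0% = growth of vehicle-treated yeast cultures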; conditions: S. cerevisiae wt2 strain growth inhibition, active compounds read high
# Outline: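 Treated yeast vs. vehicle-treated yeast: growth inhibition determined.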
# [12] = NCI Yeast Anticancer Drug Screen. Data for the mlh1 strain (AID 171);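 also: 0% = growth of vehicle-treated control cultures of the same strain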; conditions: S. cerevisiae mlh1 strain growth inhibition, active compounds read high
# Outline: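 A yeast strain with a defined genetic lesion serves as the test organism. Cultures receive compound or vehicle, and growth is measured.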
# [13] = NCI Yeast Anticancer Drug Screen. Data for the sgs1 strain (AID 173);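 also: 0% = growth of vehicle-only control cultures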; conditions: S. cerevisiae sgs1 mutant, active compounds read high
# Outline: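 A genetically defined yeast mutant is incubated with the test compound, and its growth is compared to that of the same strain given vehicle.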
# [14] = NCI Yeast Anticancer Drug Screen. Data for the rad18 strain (AID 177); conditions: S. cerevisiae rad18 mutant growth inhibition, active compounds read high
# Outline: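 Measured value is growth inhibition of a yeast strain bearing a DNA repair alteration, referenced to vehicle-treated cells.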
# [15] = at 5.0 µM (retest, dose inferred, filed as 0.5)
# [16] = at 50.0 µM (retest, dose inferred, filed as 5.0)
smiles,measurement,setting,value
O=C(N=Nc1cc(Cl)ccc1Cl)NNc1cc(Cl)ccc1Cl,growth inhibition,[1]; at 1.2 µM,-2%
same,growth inhibition,[1]; at 3.7 µM,0%
same,growth inhibition,[1]; at 11.0 µM,-1%
same,growth inhibition,[1]; at 33.0 µM,0%
same,growth inhibition,[1]; at 100.0 µM,4%
same,growth inhibition,[2]; at 1.2 µM,-1%
same,growth inhibition,[2]; at 3.7 µM,-3%
same,growth inhibition,[2]; at 11.0 µM,-1%
same,growth inhibition,[2]; at 33.0 µM,-3%
same,growth inhibition,[2]; at 100.0 µM,4%
same,growth inhibition,[3]; at 1.2 µM,-3%
same,growth inhibition,[3]; at 3.7 µM,-4%
same,growth inhibition,[3]; at 11.0 µM,17%
same,growth inhibition,[3]; at 33.0 µM,-12%
same,growth inhibition,[3]; at 100.0 µM,2%
same,growth inhibition,[4]; at 1.2 µM,-2%
same,growth inhibition,[4]; at 3.7 µM,-2%
same,growth inhibition,[4]; [15],-2%
same,growth inhibition,[4]; at 11.0 µM,-23%
same,growth inhibition,[4]; at 33.0 µM,-1%
same,growth inhibition,[4]; [16],76% (active)
same,growth inhibition,[4]; at 50.0 µM,74.4% (active)
same,growth inhibition,[4]; at 100.0 µM,3%
same,growth inhibition,[5]; at 1.2 µM,-1%
same,growth inhibition,[5]; at 3.7 µM,0%
same,growth inhibition,[5]; [15],19%
same,growth inhibition,[5]; at 11.0 µM,3%
same,growth inhibition,[5]; at 33.0 µM,-1%
same,growth inhibition,[5]; [16],79% (active)
same,growth inhibition,[5]; at 50.0 µM,78.1% (active)
same,growth inhibition,[5]; at 100.0 µM,4%
same,growth inhibition,[6]; at 1.2 µM,-3%
same,growth inhibition,[6]; at 3.7 µM,-4%
same,growth inhibition,[6]; at 11.0 µM,-5%
same,growth inhibition,[6]; at 33.0 µM,2%
same,growth inhibition,[6]; at 100.0 µM,3%
same,growth inhibition,[7]; [15],3%
same,growth inhibition,[7]; [16],73% (active)
same,growth inhibition,[7]; at 50.0 µM,66.5%
same,growth inhibition,[8]; at 1.2 µM,0%
same,growth inhibition,[8]; at 3.7 µM,-7%
same,growth inhibition,[8]; at 11.0 µM,0%
same,growth inhibition,[8]; at 33.0 µM,0%
same,growth inhibition,[8]; at 100.0 µM,9%
same,growth inhibition,[9]; [15],39%
same,growth inhibition,[9]; [16],82% (active)
same,growth inhibition,[9]; at 50.0 µM,71.8% (active)
same,growth inhibition,[10]; at 1.2 µM,-1%
same,growth inhibition,[10]; at 3.7 µM,2%
same,growth inhibition,[10]; [15],-30%
same,growth inhibition,[10]; at 11.0 µM,3%
same,growth inhibition,[10]; at 33.0 µM,-7%
same,growth inhibition,[10]; [16],81% (active)
same,growth inhibition,[10]; at 50.0 µM,60.1%
same,growth inhibition,[10]; at 100.0 µM,-6%
same,growth inhibition,[11]; at 1.2 µM,-1%
same,growth inhibition,[11]; at 3.7 µM,-3%
same,growth inhibition,[11]; at 11.0 µM,-2%
same,growth inhibition,[11]; at 33.0 µM,-1%
same,growth inhibition,[11]; at 100.0 µM,2%
same,growth inhibition,[12]; at 1.2 µM,-1%
same,growth inhibition,[12]; at 3.7 µM,-5%
same,growth inhibition,[12]; at 11.0 µM,-3%
same,growth inhibition,[12]; at 33.0 µM,-1%
same,growth inhibition,[12]; at 100.0 µM,1%
same,growth inhibition,[13]; at 1.2 µM,-2%
same,growth inhibition,[13]; at 3.7 µM,-1%
same,growth inhibition,[13]; at 11.0 µM,-1%
same,growth inhibition,[13]; at 33.0 µM,-1%
same,growth inhibition,[13]; at 100.0 µM,1%
same,growth inhibition,[14]; at 1.2 µM,-4%
same,growth inhibition,[14]; at 3.7 µM,-3%
same,growth inhibition,[14]; at 11.0 µM,-6%
same,growth inhibition,[14]; at 33.0 µM,-21%
same,growth inhibition,[14]; at 100.0 µM,3%
